# Screening data (PubChem)
# Shiga inhibitor: Shiga toxin inhibition; 9.2% of 290,000 active; inhibition, % at 38.7 µM; Vero cells, Shiga toxin protein synthesis inhibition reporter; AID 2315; in the data active = inhibition mostly above about 28%, no sharp cut-off; inactive = mostly below about 43%
# Pf growth 96h: P. falciparum growth inhibition at 96 hours. AID 504834. Potency, µM (doses to about 28.7 µM), actives largely listed as inhibitors. 6.9% of 320,000 active. P. falciparum luciferase reporter growth, 96 h
#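 Infected RBCs, 2% Hct / 0.05% parasitemia final; luciferase-reporter P. falciparum; cpd 96 h, 37 C, 5% CO2; luciferase detection reagent; luminescence.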
# Cycloheximide cs: counter-screen hit for Shiga toxin inhibitors, cycloheximide; cell reporter, cycloheximide protein synthesis inhibition counterscreen; max response, %; 12% of 300,000 active; AID 2314; in the data active = max response mostly above about 13%, no sharp cut-off; inactive = mostly below about 14%; also: read at 38.3 µM for the half of the compounds with a filed dose
# Pf growth 48h: inhibits P. falciparum growth in the first generation, 48 h; P. falciparum luciferase growth in erythrocytes, 48 h; 5.9% of 310,000 active; AID 504832; Potency, µM (doses to about 28.7 µM), usual class: inhibitors
#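 Parasite viability was followed by luminescence of a genomically integrated firefly luciferase. Cultures held 0.1% parasitemia at 2% hematocrit (final), incubated under 5% CO2 at 37 C.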
# Giardia FBPA inh: Giardia lamblia aldolase inhibition | purified Giardia FBPA | Potency, µM (top dose mostly 59.6 µM), most hits filed as inhibitors | 0.71% of 290,000 active | AID 2451; also: nearly all actives have a fitted effect of over 55% in size
# Target sequence (A8B2U2 whole entry, looked up): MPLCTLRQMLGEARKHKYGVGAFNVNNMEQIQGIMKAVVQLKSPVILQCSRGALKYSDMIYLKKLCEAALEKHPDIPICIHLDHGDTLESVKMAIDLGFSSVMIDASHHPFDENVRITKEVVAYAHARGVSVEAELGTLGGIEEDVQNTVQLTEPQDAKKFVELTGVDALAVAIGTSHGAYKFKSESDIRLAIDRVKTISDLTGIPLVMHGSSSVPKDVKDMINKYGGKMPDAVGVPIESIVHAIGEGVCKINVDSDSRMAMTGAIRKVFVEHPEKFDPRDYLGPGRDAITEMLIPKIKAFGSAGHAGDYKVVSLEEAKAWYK
#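 Giardia FBPA (40 nM reagent) was preincubated 10 min at RT with compound (up to 57.5 uM final), then substrate plus GAPDH/TPI/NAD/arsenate coupling system with diaphorase/resazurin was added; resorufin fluorescence (525/598 nm) was read after 20 min.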
# NS1 function inh: blocks influenza NS1 protein function | Potency, µM (series often up to 46.1 µM) | 0.4% of 270,000 active | AID 2326; calls by dose curve; also: actives are rising curves; nearly all actives have a fitted effect of over 50% in size
#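 Recovery from NS1-induced slow growth read by OD600 in budding yeast switched to galactose assay medium (pH 6.0, -URA) at 1:100 dilution. Compound 23 nl per well; the matching strain lacking NS1 serves as control.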
# Numbers stand for hits; n = inactive; u = inconclusive; x = no result shown; + = active, no number; [ ] = another dose, or the depositor's remark. Most compounds without a hit are left out; they make up all but 21% or so of the library. Unless noted, calls follow the shape of the dose curve; as a rule, active = well fitted curve in the direction sought with a large enough effect; inconclusive = small, poorly fitted or top-dose-only effect, or another doubt; inactive = no such curve, though single readings can be large; an effect the other way counts as inactive or inconclusive.
SMILES,Shiga inhibitor,Pf growth 96h,Cycloheximide cs,Pf growth 48h,Giardia FBPA inh,NS1 function inh
CC(C)COP(=O)(c1ccc(N(C)C)cc1)C(O)c1ccc(Br)cc1 (centres undefined),n,10µM,n,u,n,n
Cc1nn(C)c(C)c1/C=N/N=C1\CCC2C3CCc4cc(O)ccc4C3CCC12C (centres undefined),n,x,n,2.94µM,n,n
COC(=O)c1cc(-c2ccc(Br)cc2)c2c(=O)n(C)c(=O)n(C)c2n1,n,5.9µM,n,n,n,n
CCc1c2c(nc3cccc(C(C)C)c13)-c1cccc(=O)n1C2,x,x,x,x,n,x
O=C(CNC(=O)c1cccc(F)c1)N/N=C/c1cccnc1,n,n,n,n,x,n
O=C(c1ccc(-c2ccccc2)cc1)N1CCCC1,n,n,n,n,n,n
Cc1cc(C)cc(NC(=O)CSc2nc3nc(C)cc(C)n3n2)c1,x,n,x,u,x,x
O=C1CCC(NC(=O)c2ccccc2)C(=O)N1 (centres undefined),n,n,n,n,n,n
N=c1n(CC(=O)c2cccs2)c2ccccc2n1Cc1ccccc1,n,4.7µM,n,u,n,n
O=S(=O)(NC1c2cccc3cccc(c23)C1N1CCNCC1)c1ccccc1 (centres undefined),n,n,n,u,n,u
CCC(=O)c1cc(F)c(N2CCN(C(=O)c3ccco3)CC2)cc1C,45.2,u,24.2,u,n,n
O=C(c1ncn(Cc2ccccc2)c1C(=O)N1CCc2ccccc2C1)N1CCc2ccccc2C1,x,u,x,1.5µM,x,x
CN1CCC(NC(=O)c2cc(-c3cccc(Br)c3)nc3ccccc23)CC1,n,n,n,13µM,n,n
COc1ccc(CNC2CCN(Cc3ccccc3)CC2)cc1,n,n,n,u,n,u
N#C/C(=C\c1ccc[nH]1)C(=O)c1ccccc1,99,n,33,n,n,n
COc1ccccc1NC(=O)COc1ccc2c(c1)OCO2,70,n,25,n,n,n
COc1ccc(OC)c(-c2cc(C(=O)N3CCN(c4ncccn4)CC3)c3ccccc3n2)c1,n,u,n,u,n,n
O=C(Nc1ccc(NC(=O)C2CC2)nc1)c1cccc(F)c1,59,n,47,n,n,n
CCn1c(SCc2ccccc2)nc2c1c(=O)[nH]c(=O)n2C,n,n,n,n,n,n
CCOc1cc(C(=O)N=c2sccn2C)ccc1OC(F)F,n,n,35,n,x,n
CCN(CC)S(=O)(=O)c1ccc(/C(O)=C(\C#N)c2nc3ccccc3n2C)cc1,n,0.26µM,n,u,n,n
COc1ccc(-c2noc(C3CCCN(C(=O)c4ccccc4OC)C3)n2)cc1OC (centres undefined),n,u,23.0,u,n,n
O=C(N/N=C\c1cc2c(cc1Cl)OCO2)c1cccs1,69.3,n,25.7,n,x,n
O=CN[C@@H](Cc1cnc[nH]1)C(=O)O,x,x,x,x,x,n
Cc1nc(NCCO)c2nc(-c3ccccc3)n(CCN(C)C)c2n1,x,x,x,x,n,x
SMILES,Shiga inhibitor,Pf growth 96h,Cycloheximide cs,Pf growth 48h,Giardia FBPA inh,NS1 function inh
O=C1c2[nH]nc(-c3ccccc3O)c2C(c2ccccc2)N1Cc1ccco1 (centres undefined),n,u,n,12µM,n,x
CCOc1ccc(C(CCc2ccccc2)NC(=O)c2ccccc2F)cc1OCC (centres undefined),n,1.5µM,n,x,n,n
Cn1ccs/c1=N\C(=O)Nc1ccccc1,75,n,66,n,n,n
CCc1ccc(NC(=O)C(C)Sc2nc(-c3ccco3)c(C#N)c(=O)[nH]2)cc1 (centres undefined),n,n,n,n,n,n
COc1cccc(-c2nnc(SCc3ccccn3)n2C)c1,n,x,17,n,n,n
CCCS(=O)(=O)n1nc(-c2ccccc2)cc1N,n,9.3µM,n,x,n,n
O=C(N/N=C/c1c(Cl)[nH]c2ccccc12)c1ccc2c(c1)OCCO2,60.4,n,55.1,n,n,n
COC(=O)c1ccc(C(NC(=O)OCc2ccccc2)/C(=C/[C@@H](C)C(=O)NCc2cc(C)on2)c2cccnc2)cc1 (some centres undefined),x,x,x,x,n,x
CN(C)N=C1c2cc(S(=O)(=O)N(C)C)ccc2-c2ccc(S(=O)(=O)N(C)C)cc21,n,12µM,n,13µM,x,n
C/C(=N\NC(=O)c1ccccc1)c1c(O)n(Cc2ccccc2)c(=O)[nH]c1=O,101,n,52,n,u,n
C[N+]1(CN2C(=O)C3C4C=CC(C4)C3C2=O)CCCCC1 (centres undefined),n,n,n,n,n,n
O=C(N1CCC(n2nc(-c3ccccc3)oc2=O)CC1)C1(c2ccccc2)CC1,n,n,n,n,n,n
Cc1cccc(NC(=O)c2onc3c2CCCC3)c1C,116,n,33,n,n,n
O=C(Nc1cccnc1)c1cc(-c2cccc(Br)c2)nc2ccccc12,n,n,n,3.7µM,x,n
O=C(Nc1ccccc1)N(Cc1ccccc1)Cc1ccccc1,n,n,n,n,n,n
CCC(C)N1CCN(S(=O)(=O)Cc2ccccc2)CC1 (centres undefined),n,u,n,n,n,n
CC1(C)S[C@H]2C(NC(=O)[C@@H](N)c3ccc(O)cc3)C(=O)N2[C@@H]1C(=O)O (some centres undefined),x,n,x,n,n,x
CC(C)C(NC(=O)c1ccccc1)C(=O)N1CCCCCC1 (centres undefined),n,n,n,n,n,n
CCC(CC)C(=O)Nc1cccc(C(=O)Nc2nnc(C)s2)c1,n,n,n,u,n,n
CC1CCCC(C)N1CCCNC(=O)c1cc2c(s1)-c1ccccc1OC2 (centres undefined),n,n,n,u,n,n
CCCn1c(C)nc2c(NCCN(C)C)nc(C)nc21,x,x,x,x,n,x
CCOC(=O)CN(c1ccccn1)S(=O)(=O)c1ccc(OC)cc1,n,u,n,n,n,n
CCCC(=O)c1cc(F)c(N2CCOCC2)cc1C,n,1.31µM,n,n,n,n
ClCc1nc2ccccc2c2ccccc12,n,u,n,u,n,n
O=C(NN=C1CCCC1)c1cc(-c2ccc(F)cc2)nc2ccccc12,n,u,n,n,n,x
CC1N(C(=O)N2CCOCC2)CCN1S(=O)(=O)c1cccc(C(F)(F)F)c1 (centres undefined),n,n,n,n,n,n
c1ccc(-c2cc3nccc(-c4ccccn4)n3n2)cc1,94,n,45,n,n,n
CC(C)(C)c1ccc(OC(=O)N2CCOCC2)cc1,69,n,45,n,x,n
O=C(Nc1ccc(NC(=O)c2ccco2)nc1)c1cccnc1,54,n,n,n,n,n
Cc1cccc2[nH]c(CN(C)Cc3nc(CC4CC4)no3)nc12,n,n,n,n,n,n
